# USP2a inh = qHTS Assay for Inhibitors of Ubiquitin-specific Protease USP2a Using CHOP2 as the Reporter. 0.01% of 330,000 active. Potency, µM (doses to about 38.3 µM), inactives show at the top dose activity change, negative = inhibition, hits mostly inhibitors. Ubiquitin carboxyl-terminal hydrolase 2 (Homo sapiens), O75604. USP2 core, Ub-CHOP2 coupled fluorogenic reporter, 485/531;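 also: potency is read from the fitted curve at half-maximal effect; plate controls were DMSO wells for no effect and full inhibition by NEM control for full effect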
# Target sequence (O75604 whole entry, looked up): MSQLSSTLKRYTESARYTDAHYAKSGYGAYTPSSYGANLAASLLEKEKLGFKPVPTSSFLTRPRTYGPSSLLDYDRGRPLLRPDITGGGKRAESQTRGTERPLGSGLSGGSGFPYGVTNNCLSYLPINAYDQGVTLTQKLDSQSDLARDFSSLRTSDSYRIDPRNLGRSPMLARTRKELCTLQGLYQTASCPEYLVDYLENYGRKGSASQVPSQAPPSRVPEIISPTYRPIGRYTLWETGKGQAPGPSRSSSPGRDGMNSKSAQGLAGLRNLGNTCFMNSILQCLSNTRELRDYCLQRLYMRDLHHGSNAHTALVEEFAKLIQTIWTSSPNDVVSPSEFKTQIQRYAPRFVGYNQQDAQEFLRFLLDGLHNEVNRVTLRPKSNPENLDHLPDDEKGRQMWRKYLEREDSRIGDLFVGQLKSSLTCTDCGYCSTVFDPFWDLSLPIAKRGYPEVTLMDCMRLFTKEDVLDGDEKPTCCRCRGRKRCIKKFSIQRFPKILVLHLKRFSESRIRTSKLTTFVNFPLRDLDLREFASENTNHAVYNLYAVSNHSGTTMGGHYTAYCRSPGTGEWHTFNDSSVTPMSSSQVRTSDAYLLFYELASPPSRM
#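 USP2 core (10nM final) preincubated 30min RT with compound in 20mM Tris-HCl pH 8.0, 2mM CaCl2, 2mM beta-mercaptoethanol, 0.05% CHAPS; 25nM Ub-CHOP2 plus 25nM reporter substrate added, fluorescence (Ex485/Em531) read after 60min.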
# ATXN viability = Viability Counterscreen for Primary qHTS for Inhibitors of ATXN expression; S2 cells (HEK-293 line with an ATXN2-luciferase reporter) viability, CellTiter-Fluor protease fluorescence, 24 h; Potency, µM (top dose mostly 56.7 µM), usual class: cytotoxic; 0.49% of 400,000 active; also: potency is read from the fitted curve at half-maximal effect; nearly all actives have a fitted effect of over 40% in size
# USP1-UAF1 inh = Inhibitors of USP1/UAF1: Primary Screen. recombinant USP1/UAF1, Ub-Rhodamine cleavage fluorescence. AID 743255, 2014. 0.23% of 390,000 active. Potency, µM (titrated, usually from 57.1 µM), for inactives: top-dose activity change, negative = inhibition, hits mostly inhibitors. Ubiquitin carboxyl-terminal hydrolase 1 (Homo sapiens), O94782; also: potency is read from the fitted curve at half-maximal effect; % is scaled to controls: 0 for no effect and ±100 for the full control effect; nearly all actives have a fitted effect of over 60% in size
#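 USP1/UAF1 complex at 1 nM was preincubated with compound for 15 min at room temperature, then Ub-Rho substrate (150nM final) was added. Fluorescence (480/540 nm) was read kinetically, 6 reads every 60 seconds.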
# IL1B secr inh = qHTS for Inhibitors of Inflammasome Signaling: IL-1-beta AlphaLISA Primary Screen; THP-1 LPS/ATP IL-1B secretion, AlphaLISA, 16 h; hits give low values; activity change, % at 57.5 µM; 4.7% of 360,000 active; AID 743279, 2014; in the data active = activity change below about -50%; inconclusive = mostly about -30% to -49%; also: % is scaled to controls: 0 for no effect and ±100 for the full control effect
#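 Secreted IL-1B measured by AlphaLISA bead assay after 16 h compound exposure of THP-1 cells; compounds (final up to 57.5 uM) added 1 h before LPS (250 ng/mL) and ATP (1.25 mM) stimulation; lower signal means less secretion.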
# ATXN2 expr inh = Primary qHTS for Inhibitors of ATXN expression | HEK-293 ATXN2-luciferase reporter, luminescence, 24 h | Potency, µM (doses to about 57 µM), inactives show top-dose activity change, negative = inhibition, usual class: inhibitors | 0.72% of 360,000 active | AID 1745845, 2022; also: potency is read from the fitted curve at half-maximal effect; % is scaled to controls: 0 for no effect and ±100 for the full control effect; nearly all actives have a fitted effect of over 55% in size
#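 qHTS (up to 57 uM final) was run with 24 h compound exposure of reporter cells at 37 °C. Each well was multiplexed: SteadyGlo luminescence measured ATXN2-luciferase expression after a fluorogenic Gly-Phe-AFC viability readout (25 uM final).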
# * marks the source's active call; other numbers are inactive results; i = inactive; u = inconclusive; x = not tested or not shown. Compounds with a hit are over-represented: about 4.8% of the library has one in this group of screens. Unless noted, calls follow the shape of the dose curve; as a rule, active = well fitted curve in the direction sought with a large enough effect; inconclusive = small, poorly fitted or top-dose-only effect, or another doubt; inactive = no such curve, though single readings can be large; an effect the other way counts as inactive or inconclusive.
SMILES,USP2a inh,ATXN viability,USP1-UAF1 inh,IL1B secr inh,ATXN2 expr inh
COc1ccc2cc(C(=O)C3CCCN(Cc4cccc(C)n4)C3)ccc2c1 (stereo not given),3%,i,-12%,-109*,-13%
CCN1CCN(c2cc(C)c3cc(NC(=S)NCc4cccs4)ccc3n2)CC1,-1%,u,-8%,-2,x
COCCNc1c(-c2cc3ccc(C)c(C)c3[nH]c2=O)nc2ccccn12,12%,i,-1%,-59*,46%
CCN1C(=NCCc2cccs2)N[C@@H](c2cccs2)C(C(=O)OC)=C1C,0%,u,-16%,-13,-10%
Cc1ccc2c(c1)nnn2C1CCN(CC(=O)Nc2ccccc2N2CCOCC2)CC1,0%,u,-21%,-53*,-28%
N/C(=N\OC(=O)Nc1ccccc1)c1ncc([N+](=O)[O-])s1,-1%,u,u,-64*,u
CCCCn1c(=N)n(CC(=O)c2ccc(Br)s2)c2ccccc21,2%,x,-23%,-98*,x
COC(=O)c1cc(NC(=O)c2ccc(Cn3cc(Cl)cn3)o2)cc(C(=O)OC)c1,0%,20µM*,-3%,-9,u
COc1ccccc1C1(CCNC(C)c2cccs2)CCOC(C(C)C)C1 (stereo not given),-2%,i,-2%,x,-18%
O=C1C=CC(=O)c2c(O)c(N3CCN(CCO)CC3)c(Cl)c(O)c21,x,7.9µM*,2.8µM*,-73*,5.6µM*
O=C(c1ccccc1)N1CCN(C(=O)C23CC4CC(CC(C4)C2)C3)CC1,-1%,i,-12%,-27,-8%
CC(C)CCNC(=O)c1ccc2c(c1)ncn2C1CCCC1,0%,i,8%,-62*,x
Cn1c(-c2c(N)n(CCCc3ccccc3)c3nc4ccccc4nc23)nc2ccccc21,-10%,x,u,u,-21%
c1ccc(-c2nc3c4ccccc4ccn3c2CN2CCCCC2)cc1,-1%,u,-18%,-71*,31%
COc1cc(Cl)c(NC2=CC(=O)C(=O)c3ccccc32)c(OC)c1,0%,25µM*,28µM*,u,u
Cc1ccc(S(=O)(=O)N2CCOCC2)cc1NC(=O)COC(=O)c1cncc(Br)c1,7%,i,-2%,-17,4%
CCCCN(C)CCCNC(=O)Cn1ncc2c3ccccc3n(Cc3ccccc3F)c2c1=O,x,i,-5%,x,-11%
O=C(c1ccccc1)N1CCN(c2ncnc3c2cnn3-c2ccccc2)CC1,0%,i,-7%,3,9%
CCc1ccc(/C=C2\SC(N3CCCC3)=NC2=O)cc1,2%,i,-4%,-60*,-22%
CCOc1ccccc1Oc1ncnc2c1oc1ccccc12,x,u,-18%,x,7%
COc1ccc(C(=O)C2CCCN(Cc3cccn3-c3cccnc3)C2)cc1OC (stereo not given),2%,i,2%,0,x
O=S1(=O)C=C(Sc2nnc(-c3ccccc3)o2)c2ccccc21,-5%,x,-10%,-102*,10µM*
CC(C)c1cc(NC(=O)c2ccccc2)cc(C(C)C)c1O,1%,i,-4%,-57*,-16%
COc1ccc(/C=C/c2nc3ccccc3n2C)cc1,1%,i,-25%,-73*,u
Cc1cc2c(cc1C)-c1nnnn1C(N1CCC(Cc3ccccc3)CC1)C(=O)N2 (stereo not given),x,x,x,-1,x
SMILES,USP2a inh,ATXN viability,USP1-UAF1 inh,IL1B secr inh,ATXN2 expr inh
OCCN1CCN(CC(O)COC(c2ccc(F)cc2)c2ccc(F)cc2)CC1 (stereo not given),-1%,i,-17%,-79*,-3%
COc1cc(C)c(CN2CCc3nnc(C(C)NC(=O)c4cc(F)ccc4F)n3CC2)cc1C (stereo not given),x,i,x,x,x
COc1cc(OC)c(C=NNC(=S)NC23CC4CC(CC(C4)C2)C3)c(OC)c1,x,i,-3%,12,3%
O=C(NC1CCCCC1)C(c1ccncc1)N(C(=O)c1csnn1)c1cccc(F)c1 (stereo not given),3%,i,-5%,31,20%
C/C=C1\[C@H]2C=C(C)C[C@]1(N)c1ccc(=O)[nH]c1C2,x,i,x,x,15%
CCCc1nc2ccc(C)cn2c1Cc1ccc(C)cc1,x,25µM*,x,-4,u
COCCOCC(OC)OC,x,i,x,x,5%
O=C(Cn1nc(-c2ccccc2)ccc1=O)Nc1ccc(N2CCN(C(=O)c3cccs3)CC2)cc1,7%,i,-5%,-57*,-29%
Cc1ccc(-n2nc3c(N4CCC(C(=O)NCc5cccc(F)c5)CC4)nnc(C)c3c2C)cc1,2%,u,-13%,u,x
C#CC(=O)N(c1cc(OC)ccc1OC)C(C(=O)NC1CCCC1)c1cccs1 (stereo not given),-1%,32µM*,-7%,-120*,u
CCCCNc1c(-c2ccc(OC)c(SC(C)CC)c2)nc2cnccn12 (stereo not given),x,x,u,-67*,u
O=C(NCc1ccccc1)C1=C[C@H](c2csc3ccccc23)C[C@H](OCc2ccc(CO)cc2)O1,-3%,u,-19%,-52*,-37%
Cc1ccccc1C(=O)Nc1cccc(C(=O)N/N=C/c2cc(Cl)cc([N+](=O)[O-])c2O)c1,-16%,i,-10%,166,22µM*
O=C1N=c2ccccc2=C1c1c(O)n(-c2cccc(F)c2)[nH]c1=O,5%,i,2%,-3,-12%
Cc1nnc(SCC(=O)c2cc(C)n(-c3c(C)n(C)n(-c4ccccc4)c3=O)c2C)s1,0%,i,-18%,6,11%
Cc1ccc([C@H]2C[C@@H](n3cc(COC(=O)c4ccccc4)nn3)[C@H](O)CN2C(=O)C2CCCCC2)cc1,x,i,-9%,-24,-19%
O=C(Nc1ccccn1)c1ccc([N+](=O)[O-])o1,2%,i,-18%,-92*,x
COc1cc(CN2CCCC(n3cc(C(=O)N4CCCCC4)nn3)C2)cc(OC)c1 (stereo not given),x,i,x,x,x
O=C(c1cccnc1)C1CCCN(Cc2ccc3c(c2)CN(C(=O)c2cccc(Cl)c2)CCO3)C1 (stereo not given),x,i,x,x,x
Cn1c(/C=C/c2ccc(Br)cc2)c([N+](=O)[O-])c(=O)n(C)c1=O,3%,u,-14%,-103*,u
CCOC(=O)N1CCN(CC(O)COc2ccc(OC)cc2C(C)(C)C)CC1 (stereo not given),2%,i,-14%,11,1%
CCOC(=O)c1c(CN2CCN(C)CC2)n(C)c2cc(Br)c(OC)cc12,1%,i,-2%,-19,-24%
COc1cc(-c2cc3nc(NCCOc4ccccc4)ccn3n2)cc(OC)c1OC,x,u,x,12,u
COc1ccccc1N(C)S(=O)(=O)c1ccc(C(=O)Nc2ccc(C)cc2C)cc1,-1%,i,-11%,-25,1%
CCCCCCCCN1C(=O)[C@H](CC(=O)NCC2CCCCC2)C[C@@]2(C(=O)OC)CC(C)(C)CC=C12,x,x,x,-6,x
COc1cccc(C(=O)NC(=S)Nc2ccc(N3CCCC3)cc2)c1,-1%,i,-16%,-57*,-9%

# Compound activity as filed in PubChem BioAssay.
